Inconclusive results are not listed. Active and inactive are the calls of the source. The calls were made as follows, unless noted: active = hit-call score of the fitted dose curve at least 0.9, where 1 is the maximum; inconclusive = response in the unintended direction; inactive = score below 0.9.
Legend:
[1] = ATG_TCF_b_cat_CIS: Attagene CIS-FACTORIAL HepG2 Assay for human T-Cell-Factor with beta-catenin (TCF/b-cat) (AID 2282965; active = hit-call score of the fitted dose curve at least 0.9, where 1 is the maximum; inactive = score below 0.9); conditions: HepG2 TCF/beta-catenin cis-reporter transcription, actives raise or lower the signal
In short: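 Cells of the HepG2 line carry transiently transfected reporter units whose promoters respond to endogenous factors. Twenty-four hours post-dosing, reporter mRNA induction is measured by fluorescent RT-PCR and capillary electrophoresis, with DMSO as baseline.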

[2] = ATG_TAL_CIS: Attagene CIS-FACTORIAL HepG2 Assay for human TAL Basal Promoter (AID 2282966; active = hit-call score of the fitted dose curve at least 0.9, where 1 is the maximum; inactive = score below 0.9;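 also: background control endpoint measuring basal TAL promoter reporter mRNA not a specific factor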); conditions: HepG2 Attagene cis-factorial TAL promoter reporter; actives raise or lower the signal
In short: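 RT-PCR plus capillary electrophoresis quantifies reporter mRNA induction in transiently transfected HepG2 cells after 24 h chemical treatment. DMSO serves as negative control and baseline for bidirectional fitting.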

[3] = ATG_TGFb_CIS: Attagene CIS-FACTORIAL HepG2 Assay for human Transforming Growth Factor (TGF) (AID 2282967; active = hit-call score of the fitted dose curve at least 0.9, where 1 is the maximum; inactive = score below 0.9); conditions: HepG2 Attagene CIS TGFb reporter, mRNA transcription; actives raise or lower the signal
In short: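 Transient MRTU transfection of HepG2 (FuGene 6). Dose 24 h. TriZol RNA, oligo(dT) RT, PCR, 6-FAM primer extension, HpaI cut, CE. Bidirectional fit, DMSO = baseline.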

[4] = ATG_VDRE_CIS: Attagene CIS-FACTORIAL HepG2 Assay for human Vitamin D Receptor Element (VDRE) (AID 2282968; active = hit-call score of the fitted dose curve at least 0.9, where 1 is the maximum; inactive = score below 0.9); conditions: HepG2 VDRE cis-reporter transcription, actives raise or lower the signal
In short: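 Cell-based multiplexed reporter format in human liver HepG2 cells, 24 h post-dose. Fluorescence from capillary electrophoresis of reporter cDNA gives the signal, with DMSO as negative control and baseline.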

[5] = target: Nuclear receptor subfamily 1 group I member 3 (Homo sapiens) (UniProt Q14994); assay: ATG_CAR_TRANS: Attagene TRANS-FACTORIAL HepG2 Assay for human Constitutive Androstane Receptor (CAR) (AID 2282969); conditions: HepG2 Attagene TRANS-FACTORIAL CAR reporter;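 also: activators raise reporter mRNA above DMSO so AC50 marks induction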
Nuclear receptor subfamily 1 group I member 3 (Homo sapiens), sequence (Q14994 whole entry, looked up, the tested form may be a part): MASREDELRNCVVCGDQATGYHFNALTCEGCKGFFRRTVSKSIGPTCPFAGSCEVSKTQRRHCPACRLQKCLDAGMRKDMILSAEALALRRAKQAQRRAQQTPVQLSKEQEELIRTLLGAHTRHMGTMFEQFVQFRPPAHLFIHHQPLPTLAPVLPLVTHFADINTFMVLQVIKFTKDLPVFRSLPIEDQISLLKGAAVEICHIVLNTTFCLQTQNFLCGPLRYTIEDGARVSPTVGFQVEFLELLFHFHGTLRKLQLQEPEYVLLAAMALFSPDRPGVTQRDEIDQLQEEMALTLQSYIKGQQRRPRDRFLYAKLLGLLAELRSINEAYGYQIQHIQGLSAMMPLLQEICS
In short: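 HepG2 cells transiently transfected with GAL4-UAS reporter units; TRANS format reads activity of exogenous chimeric NR-Gal4 protein. After 24 h dosing, reporter mRNA quantified by RT-PCR, 6-FAM labelling and capillary electrophoresis; gain of signal fitted against DMSO.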

[6] = target: X-box-binding protein 1 (Homo sapiens) (UniProt P17861); assay: ATG_Xbp1_CIS: Attagene CIS-FACTORIAL HepG2 Assay for human X-box Binding Protein 1 (XBP1) (AID 2282972; active = hit-call score of the fitted dose curve at least 0.9, where 1 is the maximum; inactive = score below 0.9); conditions: HepG2 XBP1 cis-element reporter, Attagene multiplex; actives raise or lower the signal
X-box-binding protein 1 (Homo sapiens), sequence (P17861 whole entry, looked up, the tested form may be a part): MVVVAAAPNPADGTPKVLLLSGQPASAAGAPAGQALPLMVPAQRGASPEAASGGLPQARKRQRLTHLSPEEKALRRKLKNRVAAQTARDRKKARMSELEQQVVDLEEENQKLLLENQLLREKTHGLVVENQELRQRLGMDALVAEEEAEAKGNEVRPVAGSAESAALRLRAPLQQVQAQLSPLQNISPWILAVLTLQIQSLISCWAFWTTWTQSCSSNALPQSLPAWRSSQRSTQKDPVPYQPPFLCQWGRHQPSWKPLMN
In short: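 Fluorescence-labelled cDNA fragments from reporter transcripts, separated by capillary electrophoresis, give the signal. Source: HepG2 cells transfected with promoter-driven reporter units, harvested 24 h post-dose. DMSO served as reference for bidirectional curve fitting.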

[7] = ATG_M_19_TRANS: Attagene TRANS-FACTORIAL HepG2 Assay for M19 Transcription Factor (Internal Marker) (AID 2282974); conditions: HepG2 Attagene TRANS-FACTORIAL M19 internal marker reporter
In short: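 HepG2 cells transiently transfected with multiple GAL4-UAS reporter transcription units were exposed to chemicals for 24 h. Reporter mRNA was read by RT-PCR, 6-FAM primer extension, HpaI digestion and capillary electrophoresis; gain of signal fitted relative to DMSO.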

[8] = ATG_GAL4_TRANS: Attagene TRANS-FACTORIAL HepG2 Assay for GAL4 (Internal Marker) (AID 2282976); conditions: HepG2 Attagene TRANS GAL4 internal marker reporter
In short: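 In transfected human HepG2 liver cells dosed 24 h, GAL4 reporter mRNA serves as a baseline marker. Detection by RT-PCR with fluorescent capillary electrophoresis, activity fitted upward relative to DMSO.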

[9] = target: Glucocorticoid receptor (Homo sapiens) (UniProt P04150); assay: ATG_GR_TRANS: Attagene TRANS-FACTORIAL HepG2 Assay for human Glucocorticoid Receptor (GR) (AID 2282978); conditions: HepG2 Attagene TRANS GR reporter, mRNA transcription;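 also: activators score as hits since higher reporter transcript over DMSO is fitted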
Glucocorticoid receptor (Homo sapiens), sequence (P04150 whole entry, looked up, the tested form may be a part): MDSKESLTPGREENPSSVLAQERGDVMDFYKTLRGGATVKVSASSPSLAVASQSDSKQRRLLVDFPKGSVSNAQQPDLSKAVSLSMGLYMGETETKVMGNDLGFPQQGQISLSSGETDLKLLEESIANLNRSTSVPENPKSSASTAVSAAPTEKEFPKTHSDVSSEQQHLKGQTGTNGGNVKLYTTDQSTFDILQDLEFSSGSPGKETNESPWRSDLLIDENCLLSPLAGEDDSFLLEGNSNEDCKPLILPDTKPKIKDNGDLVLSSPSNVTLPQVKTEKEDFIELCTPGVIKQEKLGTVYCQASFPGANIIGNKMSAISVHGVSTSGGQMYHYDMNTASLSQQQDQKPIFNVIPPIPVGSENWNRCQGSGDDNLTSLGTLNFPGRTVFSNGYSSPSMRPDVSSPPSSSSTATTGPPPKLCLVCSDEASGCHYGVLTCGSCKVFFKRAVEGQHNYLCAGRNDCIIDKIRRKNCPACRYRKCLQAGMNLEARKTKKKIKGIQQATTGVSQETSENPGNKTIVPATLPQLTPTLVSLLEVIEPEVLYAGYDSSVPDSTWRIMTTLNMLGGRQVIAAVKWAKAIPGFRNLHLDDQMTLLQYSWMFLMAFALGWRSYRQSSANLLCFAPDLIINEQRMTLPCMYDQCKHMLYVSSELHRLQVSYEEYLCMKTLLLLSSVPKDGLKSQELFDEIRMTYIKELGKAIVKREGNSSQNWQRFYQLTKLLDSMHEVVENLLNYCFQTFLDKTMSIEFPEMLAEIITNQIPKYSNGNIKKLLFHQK
In short: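 HepG2 cells transiently transfected with multiplexed reporter units in which chimeric NR-GAL4 proteins drive GAL4-UAS reporters; 24 h compound exposure. Reporter mRNA measured by RT-PCR, 6-FAM labelling, HpaI digestion and capillary electrophoresis; gain-of-signal fitted versus DMSO.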

[10] = target: Bile acid receptor (Homo sapiens) (UniProt Q96RI1); assay: ATG_FXR_TRANS: Attagene TRANS-FACTORIAL HepG2 Assay for Farnesoid X Receptor (FXR) (AID 2282979); conditions: HepG2 Attagene TRANS FXR-GAL4 reporter transcription;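 also: hits raise reporter mRNA above DMSO so AC50 marks FXR activation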
Bile acid receptor (Homo sapiens), sequence (Q96RI1 whole entry, looked up, the tested form may be a part): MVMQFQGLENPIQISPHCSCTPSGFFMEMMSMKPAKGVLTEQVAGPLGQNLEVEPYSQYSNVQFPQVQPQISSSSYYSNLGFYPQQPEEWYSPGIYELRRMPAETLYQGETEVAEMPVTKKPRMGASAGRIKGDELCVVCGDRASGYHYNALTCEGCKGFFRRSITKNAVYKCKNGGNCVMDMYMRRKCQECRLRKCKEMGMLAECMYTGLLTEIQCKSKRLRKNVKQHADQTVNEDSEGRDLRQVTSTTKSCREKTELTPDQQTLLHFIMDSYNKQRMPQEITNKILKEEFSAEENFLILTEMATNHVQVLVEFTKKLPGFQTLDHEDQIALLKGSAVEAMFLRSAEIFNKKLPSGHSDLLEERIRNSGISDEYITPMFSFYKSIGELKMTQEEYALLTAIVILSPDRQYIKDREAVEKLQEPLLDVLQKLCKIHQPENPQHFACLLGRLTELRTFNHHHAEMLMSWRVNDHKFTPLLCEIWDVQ
In short: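 Reporter transcripts from transfected HepG2 cells were measured 24 h after dosing, using RT-PCR with capillary electrophoresis of 6-FAM-labelled fragments. The read-out reflects activity of exogenous FXR-Gal4 chimera on GAL4-UAS units, with induction relative to DMSO.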

[11] = target: Oxysterols receptor LXR-alpha (Homo sapiens) (UniProt Q13133); assay: ATG_LXRa_TRANS: Attagene TRANS-FACTORIAL HepG2 Assay for human Liver X Receptor alpha (LXRa) (AID 2282980); conditions: HepG2 Attagene TRANS reporter, LXRa transactivation
Oxysterols receptor LXR-alpha (Homo sapiens), sequence (Q13133 whole entry, looked up, the tested form may be a part): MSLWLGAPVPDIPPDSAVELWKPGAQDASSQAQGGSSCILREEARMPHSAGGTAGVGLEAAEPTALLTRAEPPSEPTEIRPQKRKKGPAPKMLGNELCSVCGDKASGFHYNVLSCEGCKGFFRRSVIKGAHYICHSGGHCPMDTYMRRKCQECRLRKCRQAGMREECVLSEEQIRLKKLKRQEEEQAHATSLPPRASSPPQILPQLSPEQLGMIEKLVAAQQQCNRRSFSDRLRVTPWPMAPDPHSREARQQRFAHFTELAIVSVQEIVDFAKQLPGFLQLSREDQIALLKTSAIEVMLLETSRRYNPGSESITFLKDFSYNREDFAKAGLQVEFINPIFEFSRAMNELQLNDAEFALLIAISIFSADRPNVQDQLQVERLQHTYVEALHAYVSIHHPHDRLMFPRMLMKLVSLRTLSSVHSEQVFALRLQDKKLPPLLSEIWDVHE
In short: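 Chemical-induced reporter mRNA measured by RT-PCR with fluorescent labelling and capillary electrophoresis after 24 h dosing of transiently transfected HepG2 cells expressing exogenous NR-Gal4 chimeras; increases scored against DMSO baseline.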

[12] = target: Oxysterols receptor LXR-beta (Homo sapiens) (UniProt P55055); assay: ATG_LXRb_TRANS: Attagene TRANS-FACTORIAL HepG2 Assay for human Liver X Receptor beta (LXRb) (AID 2282981); conditions: HepG2 Attagene TRANS GAL4-LXRb reporter, mRNA
Oxysterols receptor LXR-beta (Homo sapiens), sequence (P55055 whole entry, looked up, the tested form may be a part): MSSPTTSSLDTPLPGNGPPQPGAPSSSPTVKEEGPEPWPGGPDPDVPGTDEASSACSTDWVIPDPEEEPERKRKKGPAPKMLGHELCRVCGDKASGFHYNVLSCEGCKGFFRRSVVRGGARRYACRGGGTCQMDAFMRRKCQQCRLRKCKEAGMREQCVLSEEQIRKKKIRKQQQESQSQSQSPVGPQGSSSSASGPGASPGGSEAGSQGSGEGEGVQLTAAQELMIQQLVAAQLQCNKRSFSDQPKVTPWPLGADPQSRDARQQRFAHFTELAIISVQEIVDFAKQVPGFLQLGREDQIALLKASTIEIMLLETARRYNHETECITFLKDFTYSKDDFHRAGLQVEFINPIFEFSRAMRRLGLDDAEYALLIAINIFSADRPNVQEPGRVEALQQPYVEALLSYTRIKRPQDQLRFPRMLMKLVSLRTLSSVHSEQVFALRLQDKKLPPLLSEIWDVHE
In short: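 Gain-of-signal mRNA reporter endpoint, DMSO as negative control. Transiently transfected HepG2 cells carrying the NR-Gal4 chimera and GAL4-UAS reporter units were treated 24 h; transcripts quantified by RT-PCR and capillary electrophoresis fluorescence.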

[13] = target: Hepatocyte nuclear factor 4-alpha (Homo sapiens) (UniProt P41235); assay: ATG_HNF4a_TRANS: Attagene TRANS-FACTORIAL HepG2 Assay for human Hepatocyte Nuclear Factor 4 alpha (HNF4a) (AID 2282982); conditions: HepG2 HNF4a transactivation reporter, mRNA readout
Hepatocyte nuclear factor 4-alpha (Homo sapiens), sequence (P41235 whole entry, looked up, the tested form may be a part): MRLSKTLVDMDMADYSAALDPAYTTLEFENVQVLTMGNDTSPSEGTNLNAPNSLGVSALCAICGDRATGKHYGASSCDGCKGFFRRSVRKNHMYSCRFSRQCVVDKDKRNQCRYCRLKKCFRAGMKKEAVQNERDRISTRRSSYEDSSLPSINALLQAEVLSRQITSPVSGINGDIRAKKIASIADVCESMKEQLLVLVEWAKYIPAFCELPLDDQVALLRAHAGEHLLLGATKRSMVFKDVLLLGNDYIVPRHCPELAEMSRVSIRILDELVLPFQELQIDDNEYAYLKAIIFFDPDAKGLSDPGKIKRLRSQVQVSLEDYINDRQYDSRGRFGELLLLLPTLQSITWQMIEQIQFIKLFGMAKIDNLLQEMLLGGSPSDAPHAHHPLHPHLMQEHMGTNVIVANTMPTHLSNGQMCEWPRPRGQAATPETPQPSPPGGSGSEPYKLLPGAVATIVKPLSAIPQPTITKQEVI
In short: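 Gain-of-signal mRNA induction, relative to DMSO vehicle, was read after 24 h compound treatment of HepG2 cells bearing transfected GAL4-UAS reporters. Detection used RT-PCR, 6-FAM primer extension and capillary electrophoresis.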

[14] = ATG_M_06_TRANS: Attagene TRANS-FACTORIAL HepG2 Assay for M06 Transcription Factor (Internal Marker) (AID 2282983); conditions: HepG2 Attagene TRANS M06 internal marker reporter
In short: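 Cells: HepG2, transient multi-reporter transfection. Exposure: 24 h. Detection: RT-PCR, 6-FAM labelling, HpaI digestion (2 h, 37 °C), capillary electrophoresis. Baseline: DMSO.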

[15] = ATG_M_32_TRANS: Attagene TRANS-FACTORIAL HepG2 Assay for M32 Transcription Factor (Internal Marker) (AID 2282984); conditions: HepG2 Attagene TRANS M32 internal marker reporter;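 also: transcript level of a background control reporter unit measured by RT-PCR and capillary electrophoresis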
In short: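 Capillary electrophoresis of 6-FAM-labelled reporter fragments gives the signal; data fitted for gain over DMSO negative control. Source: HepG2 cells bearing transient multiple reporter transcription units, 24 h exposure.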

[16] = target: Nuclear receptor subfamily 4 group A member 2 (Homo sapiens) (UniProt P43354); assay: ATG_NURR1_TRANS: Attagene TRANS-FACTORIAL HepG2 Assay for human Nuclear Receptor Related Protein 1 (NURR1) (AID 2282985); conditions: HepG2 Attagene TRANS reporter, mRNA readout
In short: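 HepG2 / transient MRTU transfection / 24 h compound exposure / RT-PCR + CE fluorescence of reporter mRNA / gain-of-signal vs DMSO.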

[17] = target: Transcriptional activator Myb (Homo sapiens) (UniProt P10242); assay: ATG_Myb_CIS: Attagene CIS-FACTORIAL HepG2 Assay for human Myeloblastosis (Myb) Proto-Oncogene Transcription Factor (AID 2282986; active = hit-call score of the fitted dose curve at least 0.9, where 1 is the maximum; inactive = score below 0.9); conditions: HepG2 Attagene CIS-FACTORIAL Myb reporter transcription; actives raise or lower the signal
Transcriptional activator Myb (Homo sapiens), sequence (P10242 whole entry, looked up): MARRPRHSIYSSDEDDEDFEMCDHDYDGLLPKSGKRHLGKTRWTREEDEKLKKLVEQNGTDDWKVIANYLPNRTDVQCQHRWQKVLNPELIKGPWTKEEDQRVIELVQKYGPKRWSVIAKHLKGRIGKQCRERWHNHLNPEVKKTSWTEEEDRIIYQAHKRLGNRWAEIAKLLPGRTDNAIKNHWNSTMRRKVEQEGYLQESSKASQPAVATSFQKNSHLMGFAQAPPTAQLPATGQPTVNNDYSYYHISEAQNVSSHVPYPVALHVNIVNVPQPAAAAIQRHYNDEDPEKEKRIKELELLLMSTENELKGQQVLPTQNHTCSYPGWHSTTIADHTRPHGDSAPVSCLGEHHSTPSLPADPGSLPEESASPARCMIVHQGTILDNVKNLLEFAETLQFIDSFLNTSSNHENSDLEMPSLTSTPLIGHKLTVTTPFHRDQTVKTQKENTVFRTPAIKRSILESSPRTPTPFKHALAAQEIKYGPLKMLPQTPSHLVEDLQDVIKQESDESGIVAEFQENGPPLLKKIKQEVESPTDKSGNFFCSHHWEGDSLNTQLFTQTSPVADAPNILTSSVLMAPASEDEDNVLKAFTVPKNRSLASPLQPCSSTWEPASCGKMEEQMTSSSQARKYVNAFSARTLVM
In short: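 HepG2 cells were transiently transfected with cis-regulated multiple reporter transcription units reflecting endogenous Myb activity, then exposed to compound for 24 hours. Reporter mRNA was measured by RT-PCR with capillary electrophoresis; bidirectional fitting versus DMSO baseline.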

[18] = target: Estrogen-related receptor gamma (Homo sapiens) (UniProt P62508); assay: ATG_ERRg_TRANS: Attagene TRANS-FACTORIAL HepG2 Assay for human Estrogen-Related Receptor gamma (ERRg) (AID 2282977); conditions: HepG2 Attagene TRANS reporter, ERRg transactivation;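 also: hits increase reporter signal over DMSO so potencies reflect activators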
Estrogen-related receptor gamma (Homo sapiens), sequence (P62508 whole entry, looked up, the tested form may be a part): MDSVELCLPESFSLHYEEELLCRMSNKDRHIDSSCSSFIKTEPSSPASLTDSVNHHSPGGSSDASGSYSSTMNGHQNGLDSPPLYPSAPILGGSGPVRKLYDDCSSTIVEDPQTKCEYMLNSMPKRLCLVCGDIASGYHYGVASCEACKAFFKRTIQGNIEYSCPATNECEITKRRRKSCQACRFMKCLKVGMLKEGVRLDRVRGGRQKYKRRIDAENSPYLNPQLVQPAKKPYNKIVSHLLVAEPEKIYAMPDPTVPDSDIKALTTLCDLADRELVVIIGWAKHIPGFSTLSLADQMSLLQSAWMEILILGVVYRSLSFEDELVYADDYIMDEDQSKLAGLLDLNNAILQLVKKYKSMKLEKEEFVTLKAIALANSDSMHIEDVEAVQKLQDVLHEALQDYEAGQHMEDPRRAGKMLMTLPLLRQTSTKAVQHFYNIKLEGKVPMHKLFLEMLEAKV
In short: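 HepG2 cells transiently transfected with multiplexed GAL4-UAS reporter units and chimeric NR-Gal4 constructs were exposed to test chemicals for 24 h. Reporter mRNA was measured by RT-PCR, 6-FAM primer extension, HpaI digestion and capillary electrophoresis; gain-of-signal versus DMSO.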

[19] = target: Estrogen receptor (Homo sapiens) (UniProt P03372); assay: ATG_ERa_TRANS: Attagene TRANS-FACTORIAL HepG2 Assay for human Estrogen Receptor alpha (ERa) (AID 2282970); conditions: HepG2 Attagene TRANS ERa GAL4 reporter, mRNA
Estrogen receptor (Homo sapiens), sequence (P03372 whole entry, looked up, the tested form may be a part): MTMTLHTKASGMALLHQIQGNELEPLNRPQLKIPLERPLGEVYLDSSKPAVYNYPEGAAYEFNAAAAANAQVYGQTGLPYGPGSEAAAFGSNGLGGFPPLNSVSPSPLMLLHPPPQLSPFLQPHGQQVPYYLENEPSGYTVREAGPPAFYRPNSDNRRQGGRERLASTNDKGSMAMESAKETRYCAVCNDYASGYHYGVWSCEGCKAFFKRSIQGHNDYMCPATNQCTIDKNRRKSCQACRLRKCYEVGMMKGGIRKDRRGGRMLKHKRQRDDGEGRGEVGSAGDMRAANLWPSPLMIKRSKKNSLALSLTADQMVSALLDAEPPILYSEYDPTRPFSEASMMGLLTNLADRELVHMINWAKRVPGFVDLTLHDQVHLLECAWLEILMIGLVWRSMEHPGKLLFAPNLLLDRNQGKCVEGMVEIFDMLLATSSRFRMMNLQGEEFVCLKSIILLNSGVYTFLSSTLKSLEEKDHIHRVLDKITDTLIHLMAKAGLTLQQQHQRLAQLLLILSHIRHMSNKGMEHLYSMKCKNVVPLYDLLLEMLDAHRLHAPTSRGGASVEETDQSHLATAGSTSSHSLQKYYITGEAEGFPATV
In short: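 Cells: HepG2, transiently transfected. Construct: GAL4-UAS reporter units regulated by exogenous NR-Gal4 chimeras. Time: 24 h. Detection: reporter mRNA by RT-PCR, capillary electrophoresis, fluorescence. Baseline: DMSO, upward fitting.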

Measured: AC50

C[C@]12CC[C@H]3C(=CCc4cc(O)ccc43)[C@@H]1CCC2=O
not listed: [18] | [19]
inactive: all other assays above

O=C(O)C(F)(F)C(F)(F)C(F)(F)OC(F)(F)F
not listed: [14] | [15] | [19]
inactive: all other assays above

C=CCOC(=O)CC(C)C
not listed: [5] | [11] | [13] | [16] | [18]
inactive: all other assays above

CN1CN(C)CN(C)C1
active: [6] 169 µM
not listed: [7] | [8] | [9] | [11] | [13] | [19]
inactive: all other assays above

CC(C)CC=C(C=O)c1ccccc1
active: [19] 21.5 µM
not listed: [5] | [11] | [12] | [13] | [14]
inactive: all other assays above

CCN(CC)c1ccc(C=O)cc1
active: [4] 163 µM
inactive: [1] | [2] | [3] | [5] | [19] | [6] | [10] | [12] | [13] | [17]

CCCCC(CC)COC(=O)c1ccc(N(C)C)cc1 (stereo not given)
active: [19] 5.75 µM
not listed: [7] | [8] | [11] | [12] | [18]
inactive: all other assays above

OCC(O)CC(F)(F)C(F)(F)C(F)(F)C(F)(F)C(F)(F)C(F)(F)C(F)(F)C(F)(F)F (stereo not given)
active: [19] 9.15 µM
not listed: [5] | [9] | [15]
inactive: all other assays above

Nc1cc([N+](=O)[O-])cc(Cl)c1O
not listed: [5] | [10] | [11] | [12] | [13] | [16] | [18]
inactive: all other assays above

CC1=CCC(=O)O1
not listed: [7] | [8] | [9] | [14] | [18] | [19]
inactive: all other assays above

From PubChem BioAssay (EPA / NIEHS)
